For some of these results: Entries with a potency or affinity are not part of this list.
Key:
Parameters in all cases: scale not given: direction of the effect not stated beside the values
[1] = molecular target: Protein translocase subunit SecA (Escherichia coli (strain K12)) (UniProt P10408); assay: Assay to Identify E. coli SecA ATPase Inhibitors; assay type: functional; details: 30 µM
[2] = molecular target: T1, Ubiquitin-activating enzyme e1, putative (Leishmania donovani (strain BPK282A1)) (UniProt E9BSI1); assay: Leishmania donovani Ubiquitin Activating Enzyme (LdE1); assay type: functional; details: 30 µM
T1 sequence (whole entry): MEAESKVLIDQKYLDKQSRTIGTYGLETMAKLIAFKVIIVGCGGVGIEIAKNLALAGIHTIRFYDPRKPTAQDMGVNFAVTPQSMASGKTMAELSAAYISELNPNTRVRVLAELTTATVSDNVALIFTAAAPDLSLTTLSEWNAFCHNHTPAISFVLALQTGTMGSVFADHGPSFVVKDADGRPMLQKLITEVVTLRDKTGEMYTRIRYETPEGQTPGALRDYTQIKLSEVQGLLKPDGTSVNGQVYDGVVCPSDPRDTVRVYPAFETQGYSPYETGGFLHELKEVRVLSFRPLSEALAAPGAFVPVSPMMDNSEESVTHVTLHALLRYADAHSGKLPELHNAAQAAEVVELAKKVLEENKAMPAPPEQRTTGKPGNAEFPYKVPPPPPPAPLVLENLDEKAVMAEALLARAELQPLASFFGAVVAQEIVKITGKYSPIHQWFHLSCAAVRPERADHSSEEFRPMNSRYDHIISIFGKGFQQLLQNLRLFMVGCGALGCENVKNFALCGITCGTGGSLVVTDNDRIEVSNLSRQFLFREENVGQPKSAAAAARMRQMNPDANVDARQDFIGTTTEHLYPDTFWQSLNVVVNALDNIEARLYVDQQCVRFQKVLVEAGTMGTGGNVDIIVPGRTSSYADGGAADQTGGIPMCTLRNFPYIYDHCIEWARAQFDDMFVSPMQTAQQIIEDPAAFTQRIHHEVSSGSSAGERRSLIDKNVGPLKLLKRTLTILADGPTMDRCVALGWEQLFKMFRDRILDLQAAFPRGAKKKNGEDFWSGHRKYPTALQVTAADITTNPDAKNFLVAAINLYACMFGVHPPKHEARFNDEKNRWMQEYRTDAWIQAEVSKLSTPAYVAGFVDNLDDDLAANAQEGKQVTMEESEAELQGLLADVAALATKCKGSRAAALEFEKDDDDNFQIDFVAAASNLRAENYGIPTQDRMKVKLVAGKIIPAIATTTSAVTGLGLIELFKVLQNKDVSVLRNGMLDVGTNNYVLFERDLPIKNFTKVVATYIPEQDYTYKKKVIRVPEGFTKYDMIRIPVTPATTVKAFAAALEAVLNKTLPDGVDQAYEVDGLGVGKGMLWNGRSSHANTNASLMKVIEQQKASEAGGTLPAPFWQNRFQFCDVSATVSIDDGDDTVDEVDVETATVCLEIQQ

[3] = molecular target: AMP-activated protein kinase, AMPK (Homo sapiens) (UniProt P54646+O43741+P54619+Q9UGJ0+Q9Y478+Q13131+Q9UGI9); assay: AMP-dependent Kinase enzyme assay. An in vitro enzyme assay that detects ADP turnover that is directly proportional to AMPK activity. This uses naive AMPK that is activated during the assay with MK-8722; assay type: functional; details: 30 µM
[4] = molecular target: Sialic acid-binding Ig-like lectin 9 (Homo sapiens) (UniProt Q9Y336); assay: Hs-Siglec9 ALPHAscreen SOP 20170721; details: 10 µM
Trypanosoma cruzi = assay: Trypanosoma cruzi phosphomannomutase and mannose-1-phosphate guanylyltransferase assay; assay type: functional; details: 10 µM
[5] = molecular target: T2, Arginase-2, mitochondrial (Homo sapiens) (UniProt P78540); assay: in vitro enzyme assay to detect the production of urea directly proportional to the activity of Arginase II; assay type: functional; details: 33.3 µM; note: in the data most compounds retested in dose-response had high values
T2 sequence (whole entry): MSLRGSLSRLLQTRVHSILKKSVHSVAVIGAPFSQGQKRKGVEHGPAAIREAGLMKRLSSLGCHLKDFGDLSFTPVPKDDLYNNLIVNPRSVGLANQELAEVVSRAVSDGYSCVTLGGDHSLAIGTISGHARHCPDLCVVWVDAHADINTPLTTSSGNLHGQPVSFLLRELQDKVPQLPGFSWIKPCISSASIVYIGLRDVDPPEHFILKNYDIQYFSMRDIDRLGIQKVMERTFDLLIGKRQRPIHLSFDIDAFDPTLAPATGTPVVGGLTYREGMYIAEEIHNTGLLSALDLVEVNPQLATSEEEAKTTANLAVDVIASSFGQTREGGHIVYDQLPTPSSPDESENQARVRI

[6] = molecular target: T3, Proteasome subunit beta (Trypanosoma cruzi) (UniProt O96673); assay: Trypanosoma cruzi proteasome chymotrypsin-like activity (TcProtChymo) assay.; note: in the data most compounds retested in dose-response had high values; assay type: functional; details: 9.37 µM
T3 sequence (whole entry): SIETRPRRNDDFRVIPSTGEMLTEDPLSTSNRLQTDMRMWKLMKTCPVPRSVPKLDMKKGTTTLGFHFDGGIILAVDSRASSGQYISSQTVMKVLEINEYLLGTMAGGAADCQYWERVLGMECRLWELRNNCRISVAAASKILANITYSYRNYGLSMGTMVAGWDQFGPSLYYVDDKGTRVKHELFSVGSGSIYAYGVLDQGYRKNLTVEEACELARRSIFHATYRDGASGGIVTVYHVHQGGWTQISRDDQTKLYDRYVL

Homo sapiens = species: Homo sapiens; assay: To identify inhibition of the IFN signalling (Jak-Stat) pathway via expression of an eGFP reporter gene under the control of an IFN-stimulated response element (ISRE) containing MxA promoter.; assay type: functional; details: 30 µM
[7] = molecular target: T4, Tyrosyl-tRNA synthetase, putative (Trypanosoma cruzi (strain CL Brener)) (UniProt Q4DSP6); assay: Trypanosoma cruzi tyrosyl tRNA synthetase (TcYRS) _High Tyrosine SOP; assay type: functional; details: 30 µM; note: in the data most compounds retested in dose-response had high values
T4 sequence (whole entry): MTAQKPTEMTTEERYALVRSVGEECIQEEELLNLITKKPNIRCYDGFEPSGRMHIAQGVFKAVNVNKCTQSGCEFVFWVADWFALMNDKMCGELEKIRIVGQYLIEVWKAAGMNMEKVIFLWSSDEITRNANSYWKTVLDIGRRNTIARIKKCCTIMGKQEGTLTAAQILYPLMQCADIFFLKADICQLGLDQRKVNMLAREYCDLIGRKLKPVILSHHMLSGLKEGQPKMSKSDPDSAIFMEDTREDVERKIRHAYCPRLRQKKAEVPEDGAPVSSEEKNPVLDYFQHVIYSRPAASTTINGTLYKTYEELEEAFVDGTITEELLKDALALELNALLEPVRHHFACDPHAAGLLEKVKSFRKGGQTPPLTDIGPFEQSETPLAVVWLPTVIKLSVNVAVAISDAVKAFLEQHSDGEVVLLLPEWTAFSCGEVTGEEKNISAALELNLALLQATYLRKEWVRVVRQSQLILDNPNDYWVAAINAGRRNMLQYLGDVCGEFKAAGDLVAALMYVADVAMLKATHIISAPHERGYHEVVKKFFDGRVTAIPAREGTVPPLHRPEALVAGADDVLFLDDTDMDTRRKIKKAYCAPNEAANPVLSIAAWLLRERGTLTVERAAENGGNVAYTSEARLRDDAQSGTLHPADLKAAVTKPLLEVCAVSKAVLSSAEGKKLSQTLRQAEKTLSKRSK

[8] = molecular target: T4, Tyrosyl-tRNA synthetase, putative (Trypanosoma cruzi (strain CL Brener)); assay: Trypanosoma cruzi tyrosyl tRNA synthetase (TcYRS) SOP; assay type: functional; details: 30 µM
[9] = molecular target: Chromo domain-containing protein 1 (Saccharomyces cerevisiae (strain ATCC 204508 / S288c) (Baker's yeast)) (UniProt P32657); assay: ScCHD-1 Enzyme Inhibition Assay; assay type: functional; details: 30 µM; note: in the data most compounds retested in dose-response had high values
Chain of Chromo domain-containing protein 1 (Saccharomyces cerevisiae (strain ATCC 204508 / S288c) (Baker's yeast)) (P32657 whole entry, the tested form may be a part): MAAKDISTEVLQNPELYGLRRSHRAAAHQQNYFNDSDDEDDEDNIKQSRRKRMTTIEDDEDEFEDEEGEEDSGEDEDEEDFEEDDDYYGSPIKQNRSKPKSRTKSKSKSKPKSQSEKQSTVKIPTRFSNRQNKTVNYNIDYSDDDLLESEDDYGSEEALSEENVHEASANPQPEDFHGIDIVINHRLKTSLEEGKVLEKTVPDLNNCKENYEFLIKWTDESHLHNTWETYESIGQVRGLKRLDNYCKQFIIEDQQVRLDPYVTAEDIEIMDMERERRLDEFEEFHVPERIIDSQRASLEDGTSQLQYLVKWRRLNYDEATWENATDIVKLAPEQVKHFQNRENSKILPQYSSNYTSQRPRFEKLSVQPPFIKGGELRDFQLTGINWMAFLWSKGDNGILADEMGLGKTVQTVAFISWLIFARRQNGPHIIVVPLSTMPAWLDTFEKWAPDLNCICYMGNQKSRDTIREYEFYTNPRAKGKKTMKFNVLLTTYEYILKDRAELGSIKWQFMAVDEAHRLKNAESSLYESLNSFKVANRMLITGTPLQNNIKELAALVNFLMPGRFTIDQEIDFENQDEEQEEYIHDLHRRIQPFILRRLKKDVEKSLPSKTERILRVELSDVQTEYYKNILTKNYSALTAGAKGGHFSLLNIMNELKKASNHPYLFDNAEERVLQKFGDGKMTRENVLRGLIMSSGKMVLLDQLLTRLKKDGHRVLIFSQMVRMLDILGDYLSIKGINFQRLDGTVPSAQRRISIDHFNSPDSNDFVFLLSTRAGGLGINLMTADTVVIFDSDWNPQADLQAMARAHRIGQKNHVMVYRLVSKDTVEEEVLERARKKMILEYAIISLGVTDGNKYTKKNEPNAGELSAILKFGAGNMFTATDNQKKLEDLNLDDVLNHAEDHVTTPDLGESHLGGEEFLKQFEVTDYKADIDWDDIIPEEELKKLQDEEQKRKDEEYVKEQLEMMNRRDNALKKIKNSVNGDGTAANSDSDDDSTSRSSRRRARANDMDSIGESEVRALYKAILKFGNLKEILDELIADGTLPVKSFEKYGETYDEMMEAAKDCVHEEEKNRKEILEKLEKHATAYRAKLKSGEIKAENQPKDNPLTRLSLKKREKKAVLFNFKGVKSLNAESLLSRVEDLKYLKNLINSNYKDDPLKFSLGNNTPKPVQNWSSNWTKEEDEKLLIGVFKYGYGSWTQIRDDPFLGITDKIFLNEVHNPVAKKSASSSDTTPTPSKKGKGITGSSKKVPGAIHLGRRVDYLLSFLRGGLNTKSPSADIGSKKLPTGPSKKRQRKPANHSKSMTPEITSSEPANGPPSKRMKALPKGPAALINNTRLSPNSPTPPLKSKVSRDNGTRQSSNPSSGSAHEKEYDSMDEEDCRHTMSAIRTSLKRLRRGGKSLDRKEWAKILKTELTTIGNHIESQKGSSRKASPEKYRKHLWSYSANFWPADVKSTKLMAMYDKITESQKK

Chain of Protein translocase subunit SecA (Escherichia coli (strain K12)) (P10408 whole entry): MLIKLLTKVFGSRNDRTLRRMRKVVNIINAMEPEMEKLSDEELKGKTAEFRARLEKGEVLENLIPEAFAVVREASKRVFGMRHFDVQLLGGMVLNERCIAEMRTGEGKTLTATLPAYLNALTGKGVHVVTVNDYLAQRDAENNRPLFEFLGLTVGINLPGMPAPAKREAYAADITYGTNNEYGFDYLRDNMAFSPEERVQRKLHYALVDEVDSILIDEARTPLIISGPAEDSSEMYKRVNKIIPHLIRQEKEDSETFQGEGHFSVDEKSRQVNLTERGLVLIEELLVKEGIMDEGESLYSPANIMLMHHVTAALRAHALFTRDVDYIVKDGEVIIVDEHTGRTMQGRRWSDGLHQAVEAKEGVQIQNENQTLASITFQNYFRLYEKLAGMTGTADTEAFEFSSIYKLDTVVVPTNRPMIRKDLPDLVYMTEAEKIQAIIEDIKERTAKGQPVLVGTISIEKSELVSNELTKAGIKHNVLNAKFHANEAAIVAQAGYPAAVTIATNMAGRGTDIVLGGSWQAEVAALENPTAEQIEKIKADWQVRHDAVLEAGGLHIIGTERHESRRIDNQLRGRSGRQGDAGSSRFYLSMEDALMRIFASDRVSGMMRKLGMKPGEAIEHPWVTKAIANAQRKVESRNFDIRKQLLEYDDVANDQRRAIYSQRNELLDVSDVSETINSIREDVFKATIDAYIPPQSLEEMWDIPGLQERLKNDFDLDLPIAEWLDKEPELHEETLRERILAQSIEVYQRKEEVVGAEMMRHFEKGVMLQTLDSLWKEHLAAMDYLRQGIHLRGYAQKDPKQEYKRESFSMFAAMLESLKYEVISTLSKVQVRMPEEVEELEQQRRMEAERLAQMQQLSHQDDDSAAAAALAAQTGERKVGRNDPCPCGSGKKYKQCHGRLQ
Chain of Sialic acid-binding Ig-like lectin 9 (Homo sapiens) (Q9Y336 whole entry): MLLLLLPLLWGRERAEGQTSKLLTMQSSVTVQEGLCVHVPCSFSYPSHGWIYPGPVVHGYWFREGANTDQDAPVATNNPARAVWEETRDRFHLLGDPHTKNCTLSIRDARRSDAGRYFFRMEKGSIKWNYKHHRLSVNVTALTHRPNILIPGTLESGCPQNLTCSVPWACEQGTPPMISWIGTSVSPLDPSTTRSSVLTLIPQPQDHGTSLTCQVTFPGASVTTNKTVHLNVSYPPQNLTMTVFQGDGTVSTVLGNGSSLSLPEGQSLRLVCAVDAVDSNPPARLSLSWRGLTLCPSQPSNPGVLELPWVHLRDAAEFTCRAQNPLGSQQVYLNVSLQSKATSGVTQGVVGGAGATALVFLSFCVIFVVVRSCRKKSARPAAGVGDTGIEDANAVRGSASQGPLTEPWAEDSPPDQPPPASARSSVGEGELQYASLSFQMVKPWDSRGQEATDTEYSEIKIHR

Compound	Percent Effect [1]	Percent Effect [2]	Percent Effect [3]	Percent Effect [4]	Percent Effect (Trypanosoma cruzi)	Percent Effect [5]	Percent Effect [6]	Percent Effect (Homo sapiens)	Percent Effect [7]	Percent Effect [8]	Percent Effect [9]
Cc1nc(N2CCCC2)nc2c1CCN(C(=O)C1CCCC1)CC2	-2.37%	4%	0.866%	2.33%	-3.54%	-4.4%	15.2%	-11.3%	9.52%	10.3%	-6.44%
Cc1cccc(Cn2ccc(NS(C)(=O)=O)n2)c1	-6.41%	7.79%	-2.37%	7.5%	7.77%	-40%	9.65%	0.107%	6.45%	11.1%	-7.65%
O=C(N1CCCCC1)N1CCN(CC(O)c2ccc(F)cc2)CC1 (stereo unspecified)	-0.539%	13.2%	-0.12%	5.2%	-4.51%	4.21%	4.84%	20.8%	8.33%	17.1%	-5.09%
CCc1n[nH]c(C2CN(Cc3nccn3CC)CCO2)n1 (stereo unspecified)	-0.0966%	20.8%	-2.5%	-14.5%	2.45%	6.53%	9.62%	7.94%	12.4%	25.9%	-16.2%
CN(C)CCN1CCO[C@@H]2CN(C(=O)c3cccs3)CC[C@@H]2C1	-2.95%	10.8%	3.88%	2.08%	-1.27%	-1.59%	20.3%	5.44%	1.08%	12.8%	-1.74%
Cc1cc(-c2cnc(NCc3cccnc3)nc2C(C)(C)C)on1	-1.82%	0%	24.3%	4.38%	-3.74%	-0.699%	8.37%	43.3%	6.38%	6.41%	-0.51%
Cc1nc(C)n(CC2CCCN(CCc3ccccn3)C2)n1 (stereo unspecified)	-8.02%	13.9%	-5.61%	-6.83%	2.36%	-1.07%	1.2%	3.25%	3.12%	15.2%	-36.4%
c1cnnc(N2CCCC(NCc3nc(C4CC4)no3)C2)c1 (stereo unspecified)	-4.19%	-2.6%	-5.27%	7.57%	7.18%	23.4%	11.3%	-1.78%	16.1%	28.4%	-2.42%
CCc1nc(CC(=O)N2CCn3c(nnc3C(F)(F)F)C2)cs1	-2.58%	0%	6.61%	5.79%	0.564%	4.98%	3.17%	-25.8%	-0.49%	0%	-6.79%
Cc1nn(C)c(N2CCOCC2)c1CNC1CCc2ccccc2C1 (stereo unspecified)	-2.57%	15.2%	-15%	9.25%	3.12%	-2.28%	-2.87%	8.26%	9.36%	16.5%	-4.44%
Cc1cnn(CC2CCCCN2C(=O)c2ccnc(N(C)C)c2)c1 (stereo unspecified)	-4.87%	10.4%	2.75%	9.97%	-0.49%	4.42%	13.8%	5.85%	2.86%	9.41%	-16.5%
